From PubChem
This is one part of a sample in which hits are shown more often than they occur.
DT40 TDP1 CPT: qHTS for Inhibitors of human tyrosyl-DNA phosphodiesterase 1 (TDP1): qHTS in cells in presence of CPT | chicken DT40 Tdp1-/-;hTDP1 cells + 20 nM CPT, ATP luminescence, 48 h | Potency, µM (doses to about 46.2 µM), without a hit: at the top dose activity change, negative = growth inhibition, hits mostly inhibitors | 12% of 420,000 active | AID 686979, 2013; note: potency is the fitted concentration of half-maximal effect; nearly all actives have a fitted effect of over 55% in size
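Chicken DT40 Tdp1-/- cells complemented with human TDP1, 400 cells/well, exposed to compounds plus 20 nM camptothecin for at least 48 h at 37 C; viability read as ATP content by CellTiter-Glo luminescence.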
HT1080 IDH1KD tx: qHTS for induction of synthetic lethality in tumor cells producing 2HG: qHTS for the HT-1080-IDH1KD cell line. Potency, µM (titrated, usually from 46.1 µM), for the others: at the top dose activity, negative = toxicity, usual class: cytotoxic. 2% of 360,000 active. HT-1080 IDH1 knockdown viability, ATP luminescence, 48 h;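 note: potency is the fitted concentration of half-maximal effect; 0% = DMSO wells and -100% = cell-free medium wells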
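After a 2 h attachment period, IDH1KD HT-1080 cells took pin-transferred compound for 48 h at 37 °C; ATP-based luminescence after 10 min room-temperature reagent incubation reported viability.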
IL-1B inflam inh: qHTS for Inhibitors of Inflammasome Signaling: IL-1-beta AlphaLISA Primary Screen; THP-1 LPS/ATP IL-1B secretion, AlphaLISA, 16 h; active compounds read low; 4.7% of 360,000 active; activity change, % at 57.5 µM; in the data active = activity change below about -50%; inconclusive = mostly about -30% to -49%
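Secreted IL-1B measured by AlphaLISA bead assay after 16 h compound exposure of THP-1 cells; compounds (final up to 57.5 uM) added 1 h before LPS (250 ng/mL) and ATP (1.25 mM) stimulation; lower signal means less secretion.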
DT40 TDP1 no CPT: qHTS for Inhibitors of human tyrosyl-DNA phosphodiesterase 1 (TDP1): qHTS in cells in absence of CPT; 15% of 420,000 active; DT40 Tdp1-/- hTDP1 cells, no CPT, ATP luminescence, 48 h; Potency, µM (top dose mostly 46.2 µM), inactives show top-dose activity change, negative = growth inhibition, usual class: inhibitors; note: potency is the fitted concentration of half-maximal effect; nearly all actives have a fitted effect of over 55% in size
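No-CPT arm: Tdp1-/-;hTDP1 DT40 cells (400/well) plus compounds, incubated ≥48 hr at 37 °C. Readout CellTiter-Glo luminescence.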
HT1080-NT tox: qHTS for induction of synthetic lethality in tumor cells producing 2HG: qHTS for the HT-1080-NT fibrosarcoma cell line. HT-1080-NT fibrosarcoma viability, CellTiter-Glo ATP luminescence, 48 h. Potency, µM (highest dose often 46.1 µM), without a hit: at the highest dose activity, negative = less viability, usual class: cytotoxic. 1.6% of 360,000 active;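 note: NT is the 2HG producing partner of a matched IDH1 knockdown line; potency is the fitted concentration of half-maximal effect; 0% = DMSO-treated cells and -100% = media-only wells without cells; nearly all actives have a fitted effect of over 55% in size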
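750 cells/well, RPMI + 5% FBS; 2 h settle, compound pin-transfer, 48 h at 37 degrees C. CellTiter-Glo 10 min RT, luminescence. Normalized to DMSO and media-only wells.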
12-LOX inh: Primary qHTS assay for inhibitors of human arachidonate 12S-lipoxygenase (ALOX12): Round 2. Polyunsaturated fatty acid lipoxygenase ALOX12 (Homo sapiens), P18054. 1.1% of 580,000 active. AID 1671190, 2021. Potency, µM (titrated, usually from 108 µM), for the others: top-dose activity change, negative = inhibition, usual class: inhibitors. purified 12hLO, xylenol orange hydroperoxide absorbance; note: potency is the fitted concentration of half-maximal effect
Target sequence (P18054 whole entry, looked up): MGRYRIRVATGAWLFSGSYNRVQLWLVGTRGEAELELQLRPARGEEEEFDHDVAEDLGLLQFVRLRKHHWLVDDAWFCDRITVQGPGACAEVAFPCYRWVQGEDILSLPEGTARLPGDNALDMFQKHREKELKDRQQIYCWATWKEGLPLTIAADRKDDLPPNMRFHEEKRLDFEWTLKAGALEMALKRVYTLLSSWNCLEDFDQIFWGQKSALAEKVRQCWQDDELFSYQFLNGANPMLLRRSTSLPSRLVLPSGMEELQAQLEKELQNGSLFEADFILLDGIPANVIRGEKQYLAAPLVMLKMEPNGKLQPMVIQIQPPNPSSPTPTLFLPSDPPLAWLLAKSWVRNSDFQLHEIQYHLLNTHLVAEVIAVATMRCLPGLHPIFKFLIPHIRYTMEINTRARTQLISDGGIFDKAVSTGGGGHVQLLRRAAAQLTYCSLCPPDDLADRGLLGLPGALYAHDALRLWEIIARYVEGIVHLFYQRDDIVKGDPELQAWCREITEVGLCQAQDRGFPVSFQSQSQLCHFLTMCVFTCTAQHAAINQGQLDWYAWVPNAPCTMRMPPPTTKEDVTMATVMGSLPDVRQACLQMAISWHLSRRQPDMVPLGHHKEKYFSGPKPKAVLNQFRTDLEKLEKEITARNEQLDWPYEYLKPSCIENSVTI
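Purified human 12hLO (150 nM final) in 25 mM Hepes, 0.01% Triton X-100, pH 7.0 was preincubated 15 min at room temperature with compound. Then 40 uM arachidonic acid was added, 30 min. Hydroperoxide was read by Fe-XO absorbance ratio 573/405 nm.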
Numbers without * were called inactive; ? = inconclusive; . = no result given; [ ] = dose if it differs, or a comment. Unless noted, calls come from the whole dose curve; as a rule, active = well fitted curve in the direction sought with a large enough effect; inconclusive = small, poorly fitted or top-dose-only effect, or another doubt; inactive = no such curve, though single readings can be large; an effect the other way counts as inactive or inconclusive. Unless noted, % is set by controls: 0 for no effect and ±100 for the full control effect.

SMILES | DT40 TDP1 CPT | HT1080 IDH1KD tx | IL-1B inflam inh | DT40 TDP1 no CPT | HT1080-NT tox | 12-LOX inh
CCOC(=O)c1c(C)nn(-c2ccc(NC(=O)c3c(C)noc3C)cc2)c1C | ? | -2% | -14 | ? | -15% | .
CC(C)(C)c1ccc(OCCC(=O)NCC(c2cccs2)N2CCOCC2)cc1 (stereo not given) | -16% | -2% | 15 | ? | 1% | 3%
CCCCOc1ccc(C(=O)N/C(=C/C=C/c2ccccc2)C(=O)NC)cc1 | 26µM* | -10% | -21 | -19% | -1% | -17%
CCOc1ccc(S(=O)(=O)N(CC(=O)Nc2cccc(OC)c2)c2ccccc2)cc1 | . | . | . | . | . | 25%
O=C(COC(=O)c1ccc(CO)cc1)Nc1ccc(OC(F)F)cc1 | 3% | 5% | 1 | 7% | -3% | 19%
C=CCSc1ncnc2c1oc1nc3c(cc12)COC(C)(C)C3 | -20% | 3% | 10 | 18µM* | 17% | 172%
Cc1ccccc1C(=O)N1CCN(c2ccc(NC(=S)NC(=O)c3cccs3)cc2)CC1 | 23µM* | -10% | ? | 23µM* | ? | 35µM*
O=C(NCCc1ccc2c(c1)OCCO2)c1ccc(NS(=O)(=O)c2cccs2)cc1 | . | . | . | . | . | 11%
COc1cccc(-c2n[nH]c(=S)n2Cc2ccco2)c1 | 1% | -8% | 22 | 20% | 0% | 18µM*
Cc1ccc2nc(-c3cccc(N)c3)[nH]c2c1 | 15µM* | ? | -4 | ? | ? | -18%
CCOC(=O)C(C)(C)N(Cc1ccc(C)cc1)S(=O)(=O)c1ccc(Cl)c([N+](=O)[O-])c1 | 15µM* | ? | -104* | 13µM* | ? | -1%
CC(C)n1c(SCc2nc3ccccc3o2)nc2ccccc2c1=O | . | . | . | . | . | -2%
COCCC(=O)N1CCC(Oc2ccc(C(=O)N3CCCC(CCCO)C3)cc2)CC1 (stereo not given) | -18% | 8% | 4 | -7% | 5% | 5%
CS/C(N)=N/N=C/c1c(O)ccc2ccccc12 | ? | ? | 34 | 3.7µM* | -16% | ?
O=C(NC1CCCCC1)c1ccc2c(c1)N(Cc1ccc(F)cc1)C(=O)c1ccccc1S2(=O)=O | -27% | . | . | -13% | . | -10%
Cc1cccc(NC(=O)NCc2ccc3c(c2)cc(C)n3C)c1 | ? | 2% | -10 | -24% | -5% | ?
CSc1ccc(CN2C(=O)C(C)Oc3c(C(C)=O)cccc32)cc1 (stereo not given) | ? | 11% | 0 | ? | -9% | 1%
CCOc1ccc(NC(=O)Cc2coc3ccc(C)cc23)cc1 | 16µM* | . | . | 21µM* | . | -11%
COC(=O)[C@@]1(Cc2ccc(F)cc2)[C@H]2c3cc(C(=O)N4CCCC4)n(Cc4cc(C)n(C)n4)c3C[C@H]2CN1C(=O)c1ccccc1 | 21µM* | -19% | -7 | 16µM* | -16% | -46%
Cc1ccc2[nH]cc(C(C(=O)O)N3CCN(Cc4ccncc4)CC3)c2c1 (stereo not given) | . | . | . | . | . | -2%
O=C(O)c1ccccc1-c1ccccc1C(=O)Nc1cccc(-c2nc3ccccc3o2)c1 | -16% | -21% | -9 | -33% | -9% | 11µM*
COc1ccc(-n2c(=O)c3c4c(sc3n(Cc3ccc(F)cc3)c2=O)CN(C(C)=O)CC4)c(OC)c1 | 21µM* | . | . | 13µM* | . | -2%
CCCn1nc(C(=O)OCC(=O)Nc2ccc(Cl)c(C(F)(F)F)c2)c2ccccc2c1=O | . | . | . | . | . | -22%
CCOc1cc(C(c2c[nH]c3ccccc23)c2c[nH]c3ccccc23)ccc1O | . | . | . | . | . | -29%
CC(C)c1nnc(NC(=O)c2nn(-c3cccc(Cl)c3)ccc2=O)s1 | . | . | . | . | . | -42%
SMILES | DT40 TDP1 CPT | HT1080 IDH1KD tx | IL-1B inflam inh | DT40 TDP1 no CPT | HT1080-NT tox | 12-LOX inh
COC1CCC12CCN(C(=O)C1CCCC1)CC2 (stereo not given) | . | . | . | . | . | 22%
CSc1nnc(-c2cccc(NC(=O)c3ccccc3)c2)n1C | -4% | 16% | 21 | -27% | 16% | 0%
Cc1ccc(-c2cnc(CCC(=O)Nc3ccccc3F)o2)cc1C | . | . | . | . | . | 8%
O=C(NCc1ccccc1)N1CCCC(Cc2noc(-c3ccncc3)n2)C1 (stereo not given) | . | . | . | . | . | 13%
Cc1ccc(CN2CCN(Cc3c[nH]c4ccccc34)CC2CCO)o1 (stereo not given) | 7.3µM* | 0% | 0 | ? | -26% | -2%
COc1ccc(C(=O)NNC(=S)NC(=O)c2ccc(OC)cc2)cc1 | 16µM* | ? | 66 | ? | ? | ?
COc1ccc(CN(C)Cc2c(O)ccc3ccccc23)cc1 | ? | 1% | -21 | -2% | 0% | 10µM*
